Screening results deposited in PubChem BioAssay by several laboratories.
APP 5UTR inh = APP translation inhibition. SH-SY5Y APP 5'UTR-luciferase reporter, luminescence. inhibition, % at 2 µM. 190,000 tested, 0.82% active. AID 1285;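 active = inhibition above a set limit, derived from the sample mean plus 3 SD, cut at about 45% in these data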
aSyn 5UTR inh = 5' untranslated region of α-synuclein, MLPCN primary screen; alpha-synuclein 5'UTR reporter, inhibitor activity; inhibition, % (tested at 7.5 µM); 300,000 tested, 0.82% active; in the data active = inhibition above about 60%;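 note: H4 neuroglioblastoma cells stably carrying SNCA 5'UTR luciferase fusion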
Ba/F3 V617F tox = reduce viability of Ba/F3 cells dependent on JAK2V617F; Ba/F3 EpoR-JAK2V617F viability, ATP luminescence; inhibition, % at 5.6 µM; 220,000 tested, 1.1% active;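 active = inhibition above the campaign mean plus 3 SD over all tested compounds, cut at about 24% in these data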;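 note: cytokine-independent growth of Ba/F3 cells driven by EpoR plus mutant JAK2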
IEC-6 tox = kills IEC-6 intestinal cells in KLF5 counter-screen. IEC-6 cytotoxicity, luminescence viability. inhibition, % at 5 µM. 290,000 tested, 0.78% active. AID 1825; in the data active = inhibition above about 22%
BaF3 parental = parental Ba/F3 viability inhibition as JAK2V617F counter-screen. 220,000 tested, 1.1% active. inhibition, % at 5.6 µM. CellTiter-Glo ATP luminescence. AID 1486;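 active = inhibition above a per-campaign cutoff, the mean inhibition of all tested compounds plus 3 SD, cut at about 27% in these data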
KLF5 inh = suppresses KLF5 promoter-driven expression; DLD-1 KLF5 promoter-luciferase reporter, luminescence; inhibition, % at 5 µM; 290,000 tested, 0.23% active; AID 1700;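 active = inhibition above a per-plate limit of that plate's mean compound inhibition plus 3 SD, cut at about 60% in these data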;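 note: higher means less KLF5 promoter-driven luciferase light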
Large screens that a line does not name were inactive. Sampled rows, rich in hits. Any-hit rate of the full collection: about 2.2%.

Cc1cccn2c(=O)c(C(=O)NCCCN3CC(C)CC(C)C3)c(O)nc12 (stereo unspecified)	none (no result: APP 5UTR inh, Ba/F3 V617F tox, IEC-6 tox, BaF3 parental, KLF5 inh)
OC(CNc1ccccc1)COc1ccc(OCC(O)CNc2ccccc2)cc1 (stereo unspecified)	Ba/F3 V617F tox 24, BaF3 parental 34
CCOc1ncccc1C(=O)OCC(=O)Nc1ccc2c(c1)OCO2	none
CC(C)C(=O)N1CCN(c2ccc(NC(=O)c3ccc([N+](=O)[O-])o3)cc2Cl)CC1	APP 5UTR inh 96.1 (no result: aSyn 5UTR inh)
COc1ccc2c(c1)c(CC(=O)Nc1nnc(C3CC3)s1)c(C)n2C(=O)c1ccc(Cl)cc1	BaF3 parental 37.7 (no result: APP 5UTR inh)
O=C(NCCc1ccc(Cl)cc1)c1cc(S(=O)(=O)N2CCCCC2)c[nH]1	none (no result: APP 5UTR inh, Ba/F3 V617F tox, BaF3 parental)
OCc1ccc(O)c2ncccc12	aSyn 5UTR inh 66, Ba/F3 V617F tox 67, BaF3 parental 32
CC1(C)COCN1S(=O)(=O)c1ccc(C(=O)Nc2nnc(-c3ccc(Cl)s3)o2)cc1	aSyn 5UTR inh 92
O=c1c2c(nc3c(-c4cccc(Br)c4)c[nH]n13)CCCC2	aSyn 5UTR inh 68.7
CC(C)C[C@@]12C(=O)N(c3cccc(Br)c3)C(=O)N1[C@H](c1ccc(F)cc1)[C@@H]1C(=O)N(C3CCCCC3)C(=O)[C@@H]12	none (no result: APP 5UTR inh, Ba/F3 V617F tox, IEC-6 tox, BaF3 parental, KLF5 inh)
CCN=C1S/C(=C\c2cn(CC(=O)NCc3ccco3)c3ccccc23)C(=O)N1CC	aSyn 5UTR inh 65 (no result: APP 5UTR inh, Ba/F3 V617F tox, BaF3 parental)
O=C(Cc1ccccc1)Nc1cccc(N2C(=O)C=CC2=O)c1	APP 5UTR inh 66.7
CCn1c(SCC#N)nc2ccccc2c1=O	none (no result: APP 5UTR inh)
C/C(=N/NC(=O)c1cccc(N2CCCC2=O)c1)c1ccncc1	none
COc1cc(C(=O)Oc2ccc(/C=N/NC(=O)c3ccncc3)cc2)cc(OC)c1OC	none (no result: APP 5UTR inh, Ba/F3 V617F tox, BaF3 parental)
CCOc1ccccc1-n1c(CN2CCN(C(=O)c3ccco3)CC2)nc2ccccc2c1=O	aSyn 5UTR inh 110.5
CC(=O)C1C(=O)CC(C)(O)C(C(C)=O)C1c1ccccc1 (stereo unspecified)	none
CCc1cc(C(=O)OC)c(NC(=O)CSc2nccn2C)s1	none (no result: APP 5UTR inh, Ba/F3 V617F tox, BaF3 parental)
Cc1c(CCC(=O)N[C@@H](C)C(=O)O)c(=O)oc2cc3oc4c(c3cc12)CCCC4	aSyn 5UTR inh 71 (no result: APP 5UTR inh, Ba/F3 V617F tox, BaF3 parental)
COC(=O)c1cc(C(=O)Nc2ccc(S(N)(=O)=O)cc2)cc([N+](=O)[O-])c1	none
O=C(NCc1cccc(Cl)c1)c1ccc(N2CC3CC(C2)c2cccc(=O)n2C3)c(NC(=O)c2cccnc2)c1 (stereo unspecified)	none (no result: APP 5UTR inh, Ba/F3 V617F tox, BaF3 parental)
CCCCc1ccc(-c2nc(-c3ccncc3)no2)cc1	aSyn 5UTR inh 91
Oc1c(CN2CCc3ccccc3C2)cc(Cl)c2cccnc12	aSyn 5UTR inh 91
Cc1ccc(NC(=S)N(CCCN2CCN(C)CC2)Cc2cccs2)cc1C	Ba/F3 V617F tox 36.4, BaF3 parental 28.8
CC1CC(C)(C)NC(=S)N1CCCC(=O)Nc1ccc(F)cc1 (stereo unspecified)	none
Cc1cc(C(=O)N/N=C/c2ccc(N(C)C)cc2)c2ccccc2n1	APP 5UTR inh 46
CC1(C)Cn2c(nc(=O)c3c2NCN(CCc2ccccc2)C3)S1	none
O=C(O)CCC(=O)Nc1ccc(Br)cc1C(=O)c1ccc(Cl)cc1	none (no result: APP 5UTR inh)
CSc1nc(-c2ccccc2)nc(NC(=O)C(C)C)c1C(C)=O	APP 5UTR inh 54
Cc1cc(/C=C(\C#N)C(=O)NCc2ccco2)c(C)n1-c1ccc(C(=O)O)cc1	none
COc1cccc(C(=O)Nc2nc3ccccc3[nH]2)c1	aSyn 5UTR inh 62.6
CCC(C)OC(=O)C[N+](C)(C)CCOC1CC2CCC1(C)C2(C)C (stereo unspecified)	Ba/F3 V617F tox 82, BaF3 parental 74
CC(=O)N1CCN(C(=O)c2ccc(C(=O)c3ccccc3)cc2)CC1	none (no result: APP 5UTR inh, Ba/F3 V617F tox, BaF3 parental)
CCO[C@@H]1OC(C(=O)O)=C[C@H](C2CC2)[C@H]1CCCO	none
Cc1nn(Cc2ccc(C(=O)Nc3nccs3)cc2)c(C)c1Cl	Ba/F3 V617F tox 39, BaF3 parental 43
CC(=O)Nc1ccc(S(=O)(=O)N(Cc2cc3ccc(C)cc3[nH]c2=O)CC2CCCO2)cc1 (stereo unspecified)	aSyn 5UTR inh 82 (no result: APP 5UTR inh, Ba/F3 V617F tox, BaF3 parental)
CN=c1scc(-c2ccccc2F)n1/N=C(\C)c1cccnc1	BaF3 parental 38
CC(=O)Nc1ccc(NC(=S)NC(=O)c2cc3ccccc3o2)cc1	none
COc1ccc2cc(/C=N/NC(=O)c3c(Cl)cnn3C)c(Cl)nc2c1	none
CCOC(=O)C1CCN(C(=O)c2ccc(Cl)c(S(=O)(=O)N3CCOCC3)c2)CC1	BaF3 parental 92
Cc1onc(-c2c(Cl)cccc2Cl)c1C(=O)N/N=C(\N)COc1ccc(Cl)cc1	aSyn 5UTR inh 89
O=C(c1ccccn1)N(Cc1ccco1)C1(C(=O)NC2CCCC2)CCCCC1	BaF3 parental 45
Cc1cc(C(F)F)n2nc(C(=O)Nc3cccnc3Cl)nc2n1	BaF3 parental 95
Cc1nn(Cc2ccccc2)c2ncccc12	none (no result: APP 5UTR inh, Ba/F3 V617F tox, BaF3 parental)
O=C1C2C3C=CC(C3)C2C(=O)N1/N=C/c1cn(Cc2ccccc2)c2ccccc12 (stereo unspecified)	aSyn 5UTR inh 66
COc1ccccc1NC(=S)N(Cc1ccco1)Cc1cc2cc(C)c(C)cc2[nH]c1=O	APP 5UTR inh 92, aSyn 5UTR inh 91
CCCCn1c(N)c(N(CCOC)C(=O)CSc2nnc(-c3ccncc3)n2CCC)c(=O)[nH]c1=O	none (no result: APP 5UTR inh, Ba/F3 V617F tox, IEC-6 tox, BaF3 parental, KLF5 inh)
Cn1c(=O)c2[nH]c(COc3ccc(C(C)(C)C)cc3)nc2n(C)c1=O	Ba/F3 V617F tox 26, BaF3 parental 48 (no result: APP 5UTR inh)
CN=c1scc(-c2ccco2)n1/N=C/c1ccc(O)c(O)c1	Ba/F3 V617F tox 100, BaF3 parental 54
CCOc1ccc(CCNC(=O)COC(=O)c2ccc3c(c2)OCCO3)cc1OCC	none (no result: APP 5UTR inh, Ba/F3 V617F tox, IEC-6 tox, BaF3 parental, KLF5 inh)
O=C(COC(=O)c1ccc(Cl)nc1)NNC(=O)c1ccc(Cl)cc1	none (no result: APP 5UTR inh, Ba/F3 V617F tox, IEC-6 tox, BaF3 parental, KLF5 inh)
COc1ccc(-c2nnc(NC(=O)c3ccc(S(=O)(=O)N4COCC4(C)C)cc3)o2)cc1	aSyn 5UTR inh 76, BaF3 parental 46
Cc1ccc(NC(=O)CN2C(=O)S/C(=C\c3cc(Cl)c(OCC(=O)O)c(Cl)c3)C2=O)cc1	none (no result: APP 5UTR inh, Ba/F3 V617F tox, BaF3 parental)
CCN(CC)c1ccc2c(O)cc(=O)oc2c1	none
Cn1c(=O)c2c(nc(NCCNC(=O)c3ccco3)n2Cc2ccc(Cl)cc2Cl)n(C)c1=O	none
CCN(CC(=O)Nc1c(F)cccc1F)C(=O)COc1cccc2c1OC(C)(C)C2	none (no result: APP 5UTR inh, Ba/F3 V617F tox, IEC-6 tox, BaF3 parental, KLF5 inh)
CCOc1ccc(C(=O)O/N=C(\N)c2ccccn2)cc1	aSyn 5UTR inh 62 (no result: APP 5UTR inh, Ba/F3 V617F tox, BaF3 parental)
O=C(N/N=C/c1ccc[nH]1)c1ccc(COc2cccc3cccnc23)cc1	APP 5UTR inh 46.1, aSyn 5UTR inh 104.0, Ba/F3 V617F tox 86.5, IEC-6 tox 38.7, BaF3 parental 80.4
CCn1c(CNC(=O)c2ccccc2F)cc2cc(C)ccc21	none (no result: APP 5UTR inh, Ba/F3 V617F tox, BaF3 parental)
Cc1cc([N+](=O)[O-])ccc1-c1ccc(C2Nc3ccccc3C(=O)N2O)o1 (stereo unspecified)	APP 5UTR inh 53.5, aSyn 5UTR inh 82.6
O=C(C[n+]1ccccc1)c1ccc(-c2ccccc2)cc1	none
CCCOc1ccc(OCCSc2nnc(N)s2)cc1	Ba/F3 V617F tox 24, BaF3 parental 40
O=C(Nc1nc2ccccc2[nH]1)c1cccc(F)c1	none (no result: APP 5UTR inh, Ba/F3 V617F tox, BaF3 parental)
CCc1sc(NS(C)(=O)=O)nc1-c1ccccc1	APP 5UTR inh 50
Cc1nn(Cc2c(F)c(F)c(F)c(F)c2F)c(C)c1NC(=O)c1cccc(COc2ccccc2Cl)c1	none
